In PubChem BioAssay AID1259423 (Fisher Drug Discovery Resource Center, 2018):
The campaign covered roughly 270,000 compounds. About 410 (0.15%) were called active. Rule as the data show it: active = activation above about 40%; inactive = the rest, inconclusive results apart. The entries come from a sample that favours actives as a whole.

Test system: Aedes aegypti neuropeptide Y-like receptor 7 (NPYLR7)
Experiment: agonists of mosquito NPYLR7 receptor, primary screen, cell-based, Aedes aegypti, calcium fluorescence, mosquito biting behavior (AID 1259423);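 also: 0% = vehicle and 100% = reference agonist at the receptor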
Settings: HEK293T NPYLR7/Galpha15, GCaMP6s calcium fluorescence, at 10 µM, stronger effect = higher value
[1] = measured here: Max-Min RFU normalised activation

SMILES: COc1ccc(N2C(=O)/C(=C\c3ccc(N(C)C)cc3)SC2=S)cc1
- activation: -3.18% (inactive)
- activation [1]: -7.36%

SMILES: O=C(NC1C=CS(=O)(=O)C1)c1cccc2ccnn12 (configuration not stated)
- activation: 22.3% (inactive)
- activation [1]: 9.91%

SMILES: CCn1c(N2CCN(Cc3cccc4ccccc34)CC2)nc2c1c(=O)[nH]c(=O)n2C
- activation: 1.95% (inactive)
- activation [1]: 4.2%

SMILES: Nc1ccc2c3c(cccc13)C(=O)NC2=O
- activation: 147% (active)
- activation [1]: 136%

SMILES: CC(=O)N[C@H]1C[C@@H](c2c(C)nc3sccn23)O[C@@H](C2CCCCC2)C1
- activation: 19.4% (inactive)
- activation [1]: 3.2%

SMILES: Cc1cnccc1N1CCCN(C(=O)[C@H](N)CC(C)C)CC1
- activation: 8.21% (inactive)
- activation [1]: 7.83%

SMILES: CC(=O)Oc1ccc(Cn2c(C)c(C(=O)NCc3ccc(C#N)cc3)sc2=O)cc1
- activation: 53.2% (active)
- activation [1]: 43.3%

SMILES: O=c1[nH]c(Cn2nnc3ccccc3c2=O)nc2ccccc12
- activation: -3.31% (inactive)
- activation [1]: -3.64%

SMILES: COc1ccc(NC(=O)C(C)SCc2cccc(C(F)(F)F)c2)cc1 (configuration not stated)
- activation: -0.635% (inactive)
- activation [1]: -2.01%

SMILES: CCN(CC)c1onc(-c2ccc(F)cc2)c1CN(CCOC)C(=O)Cc1ccccc1
- activation: 15% (inactive)
- activation [1]: 16.6%

SMILES: CCOC(=O)OC(C)OC(=O)C1N2C(=O)C(NC(=O)[C@H](N)c3ccccc3)C2SC1(C)C (some centres not stated)
- activation: -11.5% (inactive)
- activation [1]: -16.7%

SMILES: COc1cc(OC)cc(C(NC(=O)Cn2ccccc2=O)c2nccn2C)c1 (configuration not stated)
- activation: 5.09% (inactive)
- activation [1]: 2.46%

SMILES: Cc1ccc(Sc2ncccc2C(=O)N2CCN(c3nccc(-c4cccc(C(F)(F)F)c4)n3)CC2)cc1
- activation: 14% (inactive)
- activation [1]: 18.9%

SMILES: COc1ccc(-c2cccc(-c3nnc(C)s3)c2)c(OC)c1
- activation: 2.95% (inactive)
- activation [1]: 1.01%

SMILES: CC(c1cccs1)N(C)C(=O)c1n[nH]c(C2CC2)c1Br (configuration not stated)
- activation: -2.08% (inactive)
- activation [1]: 0.622%

SMILES: CCOc1ccc(N2CC(NC(=O)Nc3ncccc3C)CC2=O)cc1 (configuration not stated)
- activation: 2.56% (inactive)
- activation [1]: -0.89%
